Values joined by “and” are separate entries in the source; they are usually repeats but may differ in a detail not shown here. Identical values can stand only once. About 2,000 (36%) of roughly 5,500 compounds were called active. About 18% were inconclusive and are not listed. Cut-off read from the data, not from the text of the source: active = normalized growth mostly below about 0.91 (no sharp cut-off); inconclusive = no clear call, values can overlap the other calls; inactive = mostly above about 0.92. The list shows a part of the results.
Experiment: chemical genetic growth profiling, strain panel (AID 1159580);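 note: tested at 20 µM; growth read once vehicle control cultures reached saturation at 30 °C; 1 = growth at the plate median or of vehicle wells; lower values mean less growth of the strain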
Conditions: S. cerevisiae deletion strains, growth OD

Measured: normalized growth

CN[C@@H]1[C@H](OC2[C@H](O[C@H]3[C@H](O)[C@@H](O)[C@H](N=C(N)N)[C@@H](O)[C@@H]3N=C(N)N)O[C@@H](C)[C@]2(O)C=O)O[C@@H](CO)[C@H](O)[C@H]1O (stereo not given in full)
inactive: locus YAL013W, strain DEP1, hits give low values 1 | locus YAL021C, strain ccr4, hits give low values 1 | locus YAL026C, strain drs2, hits give low values 0.993 | locus YAL030W, strain snc1, hits give low values 1.01 | locus YBL061C, strain skt5, hits give low values 1.01 | locus YBR009C, strain hhf1, hits give low values 0.988 | locus YBR021W, strain FUR4, hits give low values 1.02 | locus YBR023C, strain chs3, hits give low values 1 | locus YBR171W, strain sec66, hits give low values 1.01 | locus YBR229C, strain ROT2, hits give low values 1.02 | locus YBR231C, strain swc5, hits give low values 1.03 | locus YBR279W, strain paf1, hits give low values 0.999 | locus YCL011C, strain gbp2, hits give low values 0.992 | locus YCL016C, strain dcc1, hits give low values 0.98 | locus YCL029C, strain bik1, hits give low values 1.01 | locus YCL069W, strain vba3, hits give low values 1.01 | locus YCR088W, strain abp1, hits give low values 0.998 | locus YDL005C, strain med2, hits give low values 1.01 | locus YDL035C, strain GPR1, hits give low values 1.01 | locus YDL040C, strain nat1, hits give low values 0.999 | locus YDL074C, strain BRE1, hits give low values 1.01 | locus YDL101C, strain DUN1, hits give low values 1.01 | locus YDL134C, strain PPH21, hits give low values 1.01 | locus YDL185W, strain tfp1, hits give low values 0.996 | locus YDL192W, strain arf1, hits give low values 1.01 | locus YDR001C, strain nth1, hits give low values 0.987 | locus YDR069C, strain doa4, hits give low values 1.04 | locus YDR101C, strain arx1, hits give low values 1.01 | locus YDR137W, strain rgp1, hits give low values 1.03 | locus YDR159W, strain sac3, hits give low values 0.978 | locus YDR162C, strain NBP2, hits give low values 1 | locus YDR195W, strain ref2 1.04 | locus YDR297W, strain sur2, hits give low values 1.02 | locus YDR318W, strain mcm21, hits give low values 1.01 | locus YDR334W, strain swr1, hits give low values 1.01 | locus YDR335W, strain msn5, hits give low values 1.01 | locus YDR388W, hits give low values 1.02 | locus YDR392W, strain spt3, hits give low values 0.959 | locus YDR502C, strain sam2, hits give low values 1.02 | locus YEL003W, strain gim4, hits give low values 1.01 | locus YEL037C, strain rad23, hits give low values 1 | locus YEL061C, strain CIN8 (second series), hits give low values 1.01 | locus YEL061C, strain CIN8, hits give low values 1.01 | locus YER015W, strain faa2, hits give low values 1 | locus YER016W, strain bim1, hits give low values 0.987 | locus YER110C, hits give low values 1.03 | locus YER111C, strain swi4, hits give low values 1 | locus YER155C, strain BEM2 (second series), hits give low values 1.04 | locus YER155C, strain BEM2, hits give low values 0.995 | locus YER167W, strain BCK2, hits give low values 1.01 | locus YFR010W, strain ubp6, hits give low values 1.03 | locus YGL078C, strain dbp3, hits give low values 1 | locus YGL086W, strain mad1, hits give low values 1.01 | locus YGL167C, strain pmr1, hits give low values 1.02 | locus YGL173C, strain kem1, hits give low values 1.03 | locus YGL227W, strain vid30, hits give low values 0.998 | locus YGL240W, strain doc1, hits give low values 1.05 | locus YGL248W, strain PDE1, hits give low values 1.01 | locus YGL253W, strain hxk2, hits give low values 0.977 | locus YGR135W, strain pre9, hits give low values 1.01 | locus YGR229C, strain SMI1, hits give low values 1 | locus YGR252W, strain gcn5, hits give low values 1.01 | locus YHR013C, strain ard1, hits give low values 1.01 | locus YHR027C, strain rpn1, hits give low values 1 | locus YHR030C, strain SLT2, hits give low values 1.01 and 0.961 | locus YHR079C, strain IRE1 (second series), hits give low values 1.02 | locus YHR079C, strain IRE1, hits give low values 0.991 | locus YHR094C, strain hxt1, hits give low values 1.02 | locus YHR129C, strain ARP1, hits give low values 1.01 | locus YHR142W, strain chs7, hits give low values 1 | locus YHR200W, strain rpn10, hits give low values 1.02 | locus YIL066C, strain RNR3, hits give low values 1.02 | locus YIL073C, strain SPO22, hits give low values 1.05 | locus YIL125W, strain kgd1, hits give low values 1.01 | locus YIR030C, strain dcg1, hits give low values 1.01 | locus YJL092W, strain hpr5, hits give low values 1.01 | locus YJL095W, strain BCK1 (second series), hits give low values 1.01 | locus YJL095W, strain BCK1, hits give low values 1.01 and 0.996 | locus YJL115W, strain asf1, hits give low values 1.01 | locus YJL129C, strain trk1, hits give low values 1.02 | locus YJL134W, strain LCB3, hits give low values 1 | locus YJL154C, strain vps35, hits give low values 1 | locus YJL164C, strain tpk1, hits give low values 0.983 | locus YJL166W, strain qcr8, hits give low values 1.02 | locus YJL168C, strain set2, hits give low values 1.01 | locus YJL187C, strain SWE1 (second series), hits give low values 1.02 | locus YJL187C, strain SWE1, hits give low values 1.01 | locus YJR043C, strain POL32, hits give low values 1.01 | locus YJR066W, strain TOR1, hits give low values 0.978 | locus YJR075W, strain HOC1, hits give low values 1.01

Source: PubChem BioAssay AID1159580 (chemical genetic matrix, 2015)
